In PubChem BioAssay (NCATS):
Records with an inconclusive call do not appear. A call without a number means that no potency is given here. The source made the active and inactive calls. Calls follow the shape of the dose curve; as a rule, active = well fitted curve in the direction sought with a large enough effect; inconclusive = small, poorly fitted or top-dose-only effect, or another doubt; inactive = no such curve, though single readings can be large; an effect the other way counts as inactive or inconclusive.

What was measured:
[1] = Quantitative highthroughput screen to assess conditional lethalithy of NOMO1 cells grown in RPMI1640 with untreated serum (RPMI+s) (AID 1963876); also: nearly all actives have a fitted effect of over 35% in size
Method in brief: (§1)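 Each medium arm—HPLM with 10% dialyzed FBS, or RPMI1640 with 5 mM glucose and 10% untreated or dialyzed FBS—was screened against an 11-point, 3-fold compound titration for 48 h at 37 °C, with CellTiter-Glo luminescence as endpoint.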

[2] = Quantitative highthroughput screen to assess conditional lethalithy of NOMO1 cells grown in RPMI1640 with dialyzed fetal bovine serum (RPMI+ds) (AID 1963877); also: nearly all actives have a fitted effect of over 30% in size; as to viability: series mostly up to about 46 µM
Method in brief: as §1

[3] = Quantitative highthroughput screen to assess conditional lethalithy of NOMO1 cells grown in Human Plasma-Like Medium with dialyzed fetal bovine serum (HPLM+ds) (AID 1963878); also: nearly all actives have a fitted effect of over 35% in size
Method in brief: as §1

[4] = Quantitative highthroughput screen to assess conditional lethalithy of P12 Ichikawa cells grown in Human Plasma-Like Medium with dialyzed fetal bovine serum (HPLM+ds) (AID 1963879); settings: Potency: viability; also: nearly all actives have a fitted effect of over 35% in size; as to viability: series mostly up to about 46 µM
Method in brief: as §1

[5] = Quantitative highthroughput screen to assess conditional lethalithy of P12 Ichikawa cells grown in RPMI1640 with dialyzed fetal bovine serum (RPMI+ds) (AID 1963880); settings: Potency: P12-Ichikawa viability; also: nearly all actives have a fitted effect of over 35% in size
Method in brief: as §1

[6] = Quantitative highthroughput screen to assess conditional lethalithy of P12 Ichikawa cells grown in RPMI1640 with untreated serum (RPMI+s) (AID 1963881); settings: Potency: viability; also: nearly all actives have a fitted effect of over 35% in size; as to viability: series mostly up to about 46 µM
Method in brief: as §1

[7] = Quantitative highthroughput screen to assess conditional lethalithy of SEM cells grown in Human Plasma-Like Medium with dialyzed fetal bovine serum (HPLM+ds) (AID 1963882); also: nearly all actives have a fitted effect of over 35% in size; as to viability: series mostly up to about 46 µM
Method in brief: as §1

[8] = Quantitative highthroughput screen to assess conditional lethalithy of SEM cells grown in RPMI1640 with unreated serum (RPMI+s) (AID 1963883); also: nearly all actives have a fitted effect of over 35% in size
Method in brief: as §1

[9] = Quantitative highthroughput screen to assess conditional lethalithy of SEM cells grown in RPMI1640 with dialyzed fetal bovine serum (RPMI+ds) (AID 1963884); also: nearly all actives have a fitted effect of over 35% in size; as to viability: series mostly up to about 46 µM
Method in brief: as §1
Potency is read from the fitted curve at half-maximal effect.

SMILES	Potency [1]	Potency [2]	Potency [3]	Potency [4]	Potency [5]	Potency [6]	Potency [7]	Potency [8]	Potency [9]
C[C@H](CCC(=O)O)[C@H]1CC[C@H]2[C@@H]3[C@H](O)C[C@@H]4C[C@H](O)CC[C@]4(C)[C@@H]3CC[C@]12C	inactive	inactive	inactive	inactive	inactive	inactive	inactive	inactive	inactive
CCN(CC)CCNC(=O)c1c(C)[nH]c(C=C2C(=O)Nc3ccc(F)cc32)c1C	303 nM (active)	303 nM (active)	171 nM (active)	270 nM (active)	340 nM (active)				
Cc1ccc([N+](=O)[O-])cc1S(=O)(=O)N(C)N=Cc1cnc2ccc(Br)cn12	93.5 nM (active)	105 nM (active)	52.6 nM (active)	166 nM (active)	132 nM (active)	132 nM (active)	59 nM (active)	66.2 nM (active)	83.3 nM (active)
CC1=C(CO)C(=O)O[C@@H]([C@@H](C)[C@H]2CC[C@H]3[C@@H]4C[C@H]5O[C@]56[C@@H](O)C=CC(=O)[C@]6(C)[C@@H]4CC[C@]23C)C1	372 nM (active)	469 nM (active)	296 nM (active)	296 nM (active)	264 nM (active)	235 nM (active)	235 nM (active)	235 nM (active)	264 nM (active)
NC(N)=Nc1nc(CSCCC(N)=NS(N)(=O)=O)cs1	inactive	inactive	inactive	inactive	inactive	inactive	inactive	inactive	inactive
Cc1nc(NC(=O)N2CCC[C@@H]2C(N)=O)sc1-c1csc(C(C)(C)C)n1	2350 nM (active)	1660 nM (active)	1480 nM (active)	1660 nM (active)	2350 nM (active)	1660 nM (active)	1050 nM (active)	743 nM (active)	1050 nM (active)
C[C@@H]1O[C@@H](O[C@H]2CC[C@@]3(C)[C@H](CC[C@@H]4[C@H]3C[C@@H](O)[C@]3(C)[C@@H](C5=CC(=O)OC5)CC[C@]43O)C2)C[C@H](O)[C@@H]1O[C@H]1C[C@H](O)[C@H](O[C@H]2C[C@H](O)[C@@H](O)[C@@H](C)O2)[C@H](C)O1 (stereo in doubt)	605 nM (active)	382 nM (active)	191 nM (active)	85.5 nM (active)	191 nM (active)	270 nM (active)	95.9 nM (active)	382 nM (active)	270 nM (active)
CCOc1cc2ncc(C#N)c(Nc3ccc(F)c(Cl)c3)c2cc1NC(=O)C=CCN(C)C	16600 nM (active)	7430 nM (active)	4690 nM (active)	3720 nM (active)	5260 nM (active)	5260 nM (active)	1320 nM (active)	418 nM (active)	743 nM (active)
CC1=C(C(=O)O)N2C(=O)[C@@H](NC(=O)C(N)c3ccccc3)[C@H]2SC1 (stereo partly drawn)	inactive	inactive	inactive	inactive	inactive	inactive	inactive	inactive	inactive
CN[C@@H]1C[C@H]2O[C@@](C)([C@H]1OC)n1c3ccccc3c3c4c(c5c6ccccc6n2c5c31)C(=O)N[C@H]4O	833 nM (active)	1050 nM (active)	590 nM (active)	743 nM (active)	590 nM (active)	418 nM (active)	332 nM (active)	332 nM (active)	526 nM (active)
Cc1[nH]c2ccccc2c1CCNCc1ccc(C=CC(=O)NO)cc1	743 nM (active)	743 nM (active)	526 nM (active)	590 nM (active)	662 nM (active)	469 nM (active)	209 nM (active)	264 nM (active)	264 nM (active)
CC1(C)CC(O)CC(C)(C)N1[O]	inactive	inactive	inactive	inactive	inactive	inactive	inactive	inactive	inactive
C=C1CCC2[C@](C)(CO)C(O)CC[C@]2(C)C1CC=C1C(=O)OCC1O (stereo partly drawn)	inactive	inactive	inactive	inactive	inactive	inactive	inactive	34 nM (active)	inactive
CN(C)CC=CC(=O)Nc1cc2c(Nc3ccc(F)c(Cl)c3)ncnc2cc1O[C@H]1CCOC1	1870 nM (active)	1870 nM (active)	1660 nM (active)	1660 nM (active)	2350 nM (active)	1870 nM (active)	1050 nM (active)	743 nM (active)	1180 nM (active)
CCCCCOC(=O)Nc1nc(=O)n([C@@H]2O[C@H](C)[C@@H](O)C2O)cc1F (stereo partly drawn)	inactive	inactive	inactive	inactive	inactive	inactive	inactive	inactive	inactive
O=C1Nc2ccc(I)cc2C1=Cc1cc(Br)c(O)c(Br)c1	inactive	inactive	inactive	inactive	inactive	inactive	inactive	16600 nM (active)	18700 nM (active)
NC[C@@H]1O[C@@H](O[C@H]2[C@@H](O)[C@H](O[C@@H]3[C@@H](O)[C@@H](N)C[C@H](N)[C@H]3O[C@H]3O[C@H](CN)[C@@H](O)[C@@H](O)[C@H]3N)O[C@H]2CO)[C@H](N)[C@@H](O)[C@@H]1O	inactive	inactive	inactive	inactive	inactive	inactive	inactive	inactive	inactive

SMILES	Potency [1]	Potency [2]	Potency [3]	Potency [4]	Potency [5]	Potency [6]	Potency [7]	Potency [8]	Potency [9]
CC[C@H]1OC(=O)[C@H](C)[C@@H](O[C@H]2C[C@@](C)(OC)[C@@H](O)[C@H](C)O2)[C@H](C)[C@@H](O[C@@H]2O[C@H](C)C[C@H](N(C)C)[C@@H]2O)[C@](C)(OC)C[C@@H](C)C(=O)[C@H](C)[C@@H](O)[C@]1(C)O	inactive	inactive	inactive	inactive	inactive	inactive	inactive	inactive	inactive
CC(=O)O[C@H]1C[C@@H]2CC[C@H]3[C@H]4C[C@H]([N+]5(C)CCCCC5)[C@@H](OC(C)=O)[C@@]4(C)CC[C@@H]3[C@@]2(C)C[C@H]1N1CCCCC1	inactive	inactive	inactive	inactive	inactive	inactive	inactive	inactive	inactive
CC(C)(O)[C@H]1CC[C@@](C)([C@H]2[C@@H](O)C[C@@]3(C)[C@@H]4C[C@H](O[C@@H]5O[C@H](CO)[C@@H](O)[C@H](O)[C@@H]5O)[C@H]5C(C)(C)[C@@H](O[C@@H]6OC[C@@H](O)[C@H](O)[C@@H]6O)CC[C@@]56C[C@@]46CC[C@]23C)O1	inactive	inactive	inactive	inactive	inactive	inactive	inactive	inactive	inactive
N#CC(=C(O)c1ccc(Cl)cc1Cl)c1nc2cc(Cl)ccc2c(=O)[nH]1	inactive	inactive	inactive	inactive	inactive	inactive	inactive	inactive	inactive
CCOC(=O)N1CCN([N+]([O-])=NOc2cc(ON=[N+]([O-])N3CCN(C(=O)OCC)CC3)c([N+](=O)[O-])cc2[N+](=O)[O-])CC1	inactive	inactive	inactive	inactive	inactive	inactive	inactive	inactive	inactive
CN[C@@H]1[C@@H](O)[C@@H](O[C@@H]2[C@@H](O)[C@H](O[C@H]3O[C@H](CN)[C@@H](O)[C@H](O)[C@@H]3O)[C@@H](N)C[C@@H]2NC(=O)[C@@H](O)CN)OC[C@]1(C)O	inactive	inactive	inactive	inactive	inactive	inactive	inactive	inactive	inactive
COc1ccccc1N1CCN(CCN(C(=O)C2CCCCC2)c2ccccn2)CC1	inactive	inactive	inactive	inactive	inactive	inactive	inactive	inactive	inactive
CC=C1NC(=O)[C@H]2CSSCCC=C[C@H](CC(=O)N[C@H](C(C)C)C(=O)N2)OC(=O)[C@H](C(C)C)NC1=O	41.8 nM (active)	52.6 nM (active)	37.2 nM (active)	37.2 nM (active)	37.2 nM (active)	37.2 nM (active)	37.2 nM (active)	29.6 nM (active)	37.2 nM (active)
CN(C)CCC=C1c2ccccc2COc2ccc(CC(=O)O)cc21	inactive	inactive	inactive	inactive	inactive	inactive	inactive	inactive	inactive
C[C@]12CCC3=C4CCC(=O)C=C4CC[C@@H]3[C@H]1CC[C@@]2(O)CC#N	inactive	inactive	inactive	inactive	inactive	inactive	inactive	inactive	inactive
COc1ccc2c3c1OC1C[C@@H](O)C=C[C@@]31CCN(C)C2 (stereo partly drawn)	inactive	inactive	inactive	inactive	inactive	inactive	inactive	inactive	inactive
COc1cc(N2CCC(C(N)=O)CC2)ccc1Nc1nc(N)c(Cl)c(Nc2ccccc2S(=O)(=O)C(C)C)n1	20900 nM (active)	16600 nM (active)	16600 nM (active)	23500 nM (active)	18700 nM (active)	18700 nM (active)	8330 nM (active)	4180 nM (active)	9350 nM (active)
O=C1NC(=O)C(=Cc2ccc(-c3ccc(F)cc3)o2)S1	inactive	inactive	inactive	inactive	inactive	inactive	inactive	inactive	inactive
C[N+]1(C)[C@@H]2CC(OC(=O)[C@H](CO)c3ccccc3)C[C@H]1[C@H]1O[C@@H]12 (stereo partly drawn)	inactive	inactive	inactive	inactive	inactive	inactive	inactive	inactive	inactive
CN1[C@@H]2CCC[C@@H]1CC(NC(=O)c1nn(C)c3ccccc13)C2 (stereo partly drawn)	inactive	inactive	inactive	inactive	inactive	inactive	inactive	inactive	inactive
O=C(CS(=O)Cc1ccco1)NCC=CCOc1cc(CN2CCCCC2)ccn1 (stereo not drawn)	inactive	inactive	inactive	inactive	inactive	inactive	inactive	inactive	inactive
